Some test systems named below: SK-MEL-2 melanoma; EKVX NSCLC; SN12C renal; UO-31 renal; TK-10 renal; ACHN renal; A498 renal; CCRF-CEM leukemia; MOLT-4 leukemia; SR leukemia.
Holding throughout (assay): NCI-60 one-dose screen, 48 h (100 = growth as untreated, 0 = no growth, -100 = all killed)
Conditions in all cases: 10 µM unless noted

This is part of a sample that, as a whole, favours compounds with a hit. Of some 83,000 tested, about 20% had one in any assay.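 Activity criterion: percent growth below 10, measured after cells in 96-well plates were exposed to a single compound concentration for 48 hours.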 A number with no mark means an inactive call. Active and inactive are the calls of the source.

Turning to `Cc1c(Cl)cccc1NC(=O)c1sc2nc3c(cc2c1N)COCC3`, the growth with SK-MEL-2 melanoma was 29.4%; in the test on EKVX NSCLC, 60.3%; in the test with SN12C renal it was 44.1%; with UO-31 renal it was 49.2%; in the test on TK-10 renal it was 57%; with ACHN renal, 44.2%. For the same compound, the growth is 18.1% in the test on A498 renal, 21.1% in the test on CCRF-CEM leukemia, 27.5% in the test on MOLT-4 leukemia and 15.4% in the test on SR leukemia.

Turning to `C[C@@H]1C(=O)[C@@H]2C[C@@H](O)[C@@H](O)C[C@]2(C)[C@H]2CC[C@@]3(C)C(=C12)CC[C@@H]3[C@@](C)(O)[C@H](O)CCC(C)(C)O`, the growth was 108% with SK-MEL-2 melanoma; 113% in the test on EKVX NSCLC; 104% in the test on SN12C renal; 89% in the test on UO-31 renal; 95.9% in the test with TK-10 renal; 117% in the test on ACHN renal. Besides, the growth in the test with A498 renal is 67.2%; in the test with CCRF-CEM leukemia, 89.5%; with MOLT-4 leukemia, 87.3%; in the test on SR leukemia it was 97.4%.

`O=C1C(Cl)=C(Nc2ccc3c(c2NC2=C(Cl)C(=O)c4ccccc4C2=O)C(=O)c2ccccc2C3=O)C(=O)c2ccccc21`: the growth in the test on SK-MEL-2 melanoma was 40.8%; in the test with EKVX NSCLC, 34.5%; with SN12C renal, 4.99% (active); with UO-31 renal, 23.1%; in the test on TK-10 renal, 77.3%; in the test with ACHN renal it was 29.2%. The growth in the test with A498 renal is 50.5%; with CCRF-CEM leukemia, 17.8%; in the test with MOLT-4 leukemia, 8.53% (active); in the test with SR leukemia, 13.3%.

Take `Cc1cc(Nc2nc(SCc3ccc(C(=O)Nc4ccc(F)cc4N)cc3)nn3cccc23)n[nH]1`: the growth in the test on SK-MEL-2 melanoma was 18.2%; in the test on EKVX NSCLC it was 31%; in the test on SN12C renal it was 29%; with UO-31 renal, 31%; in the test on TK-10 renal, 48.8%; with ACHN renal it was 21.1%. In addition, the growth is 5.84% (active) in the test with A498 renal, 9.8% (active) with CCRF-CEM leukemia, 6.29% (active) with MOLT-4 leukemia and 13.3% with SR leukemia.

On to `O=C(O)c1ccc(-n2cc(/C=N/Nc3ccc(Cl)cc3Cl)c(-c3ccccc3)n2)cc1`, for which the growth is 91.6% in the test on SK-MEL-2 melanoma; 77% with EKVX NSCLC; 102% with SN12C renal; 67.5% with UO-31 renal; 109% with TK-10 renal; 83% with ACHN renal. The growth in the test on A498 renal is 108%; with CCRF-CEM leukemia it was 93.8%; in the test on MOLT-4 leukemia it was 88.9%; in the test with SR leukemia, 86.2%.

For the compound `C=C(C)[C@@H]1CC[C@]2(C(=O)OCCOCCOCC[P+](c3ccccc3)(c3ccccc3)c3ccccc3)CC[C@]3(C)[C@H](CC[C@@H]4[C@@]5(C)CC[C@H](OC(=O)C(Cl)Cl)C(C)(C)[C@@H]5CC[C@]43C)[C@@H]12`, the growth was -45.4% (active) in the test on SK-MEL-2 melanoma; -15.2% (active) in the test on EKVX NSCLC; -46.9% (active) with SN12C renal; -45.1% (active) in the test with UO-31 renal; 15.7% in the test on TK-10 renal; -79.2% (active) with ACHN renal. Besides, the growth with A498 renal was -28.3% (active); with CCRF-CEM leukemia, 4.25% (active); in the test on MOLT-4 leukemia, -8.02% (active); in the test with SR leukemia, -32% (active).

Take `CCc1ccc(OCc2ccccc2C(=O)Nc2ccc3nc(C)cc(N)c3c2)cc1`: the growth with SK-MEL-2 melanoma is -83.1% (active); with EKVX NSCLC it was -56.2% (active); with SN12C renal, -79.7% (active); in the test on UO-31 renal, -98.5% (active); with TK-10 renal it was -93.5% (active); in the test with ACHN renal it was -100% (active). Also, the growth in the test with A498 renal was -94.3% (active); in the test with CCRF-CEM leukemia, -53.4% (active); in the test on MOLT-4 leukemia, -74.4% (active); in the test on SR leukemia, -61.2% (active).

On to `CN(C)CSc1nc2ccccc2s1`, for which the growth was 101% with SK-MEL-2 melanoma; 87.6% with EKVX NSCLC; 101% in the test with SN12C renal; 71.8% in the test on UO-31 renal; 119% in the test on TK-10 renal; 92.6% with ACHN renal. Moreover, the growth in the test on A498 renal is 111%; with CCRF-CEM leukemia, 83.5%; in the test on MOLT-4 leukemia, 99.7%; with SR leukemia it was 94.1%.

On to `CCOC(=O)c1c(C)nc2c(c1N)/C(=C/c1ccccn1)C(=O)N2Cc1ccccc1`, for which the growth was -26.1% (active) in the test on SK-MEL-2 melanoma; 24.8% in the test with EKVX NSCLC; 8.15% (active) in the test with SN12C renal; -65.6% (active) in the test with UO-31 renal; 2.08% (active) with TK-10 renal; 0.89% (active) in the test with ACHN renal. The growth in the test on A498 renal was 54.6%; in the test with CCRF-CEM leukemia, 2.47% (active); in the test on MOLT-4 leukemia, -12.8% (active); in the test on SR leukemia it was -11.8% (active).

Regarding `O=C(Nc1cccc(-c2cccc(F)c2)c1)C1CCN(Cc2cccc3cccnc23)CC1`, the growth is 63.1% with SK-MEL-2 melanoma; 68.4% with EKVX NSCLC; 74.2% with SN12C renal; 35.8% with UO-31 renal; 60.1% with TK-10 renal; 65.5% in the test with ACHN renal. The growth was 55.3% in the test on A498 renal, 57.2% in the test on CCRF-CEM leukemia, 17.6% in the test with MOLT-4 leukemia and -32.7% (active) in the test on SR leukemia.

With `COc1ccc2c(c1)OC13Oc4cc(OC)ccc4C=C1CCCCC3=C2`, the growth in the test with SK-MEL-2 melanoma was 80.2%; in the test on EKVX NSCLC, 88.8%; in the test with SN12C renal, 93.6%; in the test with UO-31 renal, 84.7%; with TK-10 renal it was 86.8%; in the test with ACHN renal, 104%. Further, the growth with A498 renal is 98.2%; with CCRF-CEM leukemia, 80.9%; in the test on MOLT-4 leukemia it was 80.6%; with SR leukemia, 99%.

In the case of `COc1cccc(NC(=O)Nc2ccc(Nc3ncnc4[nH]c(C)c(C)c34)cc2)c1`, the growth in the test on SK-MEL-2 melanoma is 104%; in the test on EKVX NSCLC, 96.5%; in the test with SN12C renal, 95%; with UO-31 renal it was 85.2%; in the test with TK-10 renal it was 112%; with ACHN renal, 102%. Besides, the growth in the test with A498 renal was 107%; in the test on CCRF-CEM leukemia it was 86.1%; with MOLT-4 leukemia it was 78.8%; with SR leukemia it was 91.1%.

Regarding `CSc1nc(-c2cccs2)c2c(N)[nH]nc2n1`, the growth in the test with SK-MEL-2 melanoma is 104%; with EKVX NSCLC, 73.1%; in the test with SN12C renal it was 109%; in the test on UO-31 renal it was 84.1%; with TK-10 renal, 93.4%; with ACHN renal, 101%. Moreover, the growth in the test with A498 renal was 66.7%; in the test with CCRF-CEM leukemia it was 109%; in the test on MOLT-4 leukemia, 87%; in the test on SR leukemia, 73.3%.

The values above are taken from PubChem BioAssay (NCI).
